In PubChem BioAssay (EPA / NIEHS):
Results filed as inconclusive are left out. Active and inactive are the calls of the source. How the source made its calls, unless noted: active means hit-call score of the fitted dose curve at least 0.9, where 1 is the maximum; inconclusive means response in the unintended direction; inactive means score below 0.9.

Tests used:
[1] = ACEA_ER_AUC_viability: ACEA Biosciences xCELLigence Real-Time Cell Analysis on Estrogen Receptor Agonism for Viability (AID 2283782);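 further: hit means loss of impedance signal meaning reduced cell growth or viability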
Outline: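 Continuous-exposure impedance cell analysis uses T-47D cells in charcoal-stripped serum, eight 1:4 dilutions topping at 100 uM final, biological duplicate. Area under the growth curve at 80 h is fitted against DMSO baseline.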

PGR (gene 5241) [2] = biological target: PGR (gene 5241) (UniProt P06401); test: TOX21_PR_BLA_Followup_Agonist_ratio: Tox21 HEK293 Progesterone Receptor (PR) Agonism Beta-lactamase Follow-Up Assay, Ratio (AID 2283933)
Chain of PGR (gene 5241) (P06401 whole entry, looked up): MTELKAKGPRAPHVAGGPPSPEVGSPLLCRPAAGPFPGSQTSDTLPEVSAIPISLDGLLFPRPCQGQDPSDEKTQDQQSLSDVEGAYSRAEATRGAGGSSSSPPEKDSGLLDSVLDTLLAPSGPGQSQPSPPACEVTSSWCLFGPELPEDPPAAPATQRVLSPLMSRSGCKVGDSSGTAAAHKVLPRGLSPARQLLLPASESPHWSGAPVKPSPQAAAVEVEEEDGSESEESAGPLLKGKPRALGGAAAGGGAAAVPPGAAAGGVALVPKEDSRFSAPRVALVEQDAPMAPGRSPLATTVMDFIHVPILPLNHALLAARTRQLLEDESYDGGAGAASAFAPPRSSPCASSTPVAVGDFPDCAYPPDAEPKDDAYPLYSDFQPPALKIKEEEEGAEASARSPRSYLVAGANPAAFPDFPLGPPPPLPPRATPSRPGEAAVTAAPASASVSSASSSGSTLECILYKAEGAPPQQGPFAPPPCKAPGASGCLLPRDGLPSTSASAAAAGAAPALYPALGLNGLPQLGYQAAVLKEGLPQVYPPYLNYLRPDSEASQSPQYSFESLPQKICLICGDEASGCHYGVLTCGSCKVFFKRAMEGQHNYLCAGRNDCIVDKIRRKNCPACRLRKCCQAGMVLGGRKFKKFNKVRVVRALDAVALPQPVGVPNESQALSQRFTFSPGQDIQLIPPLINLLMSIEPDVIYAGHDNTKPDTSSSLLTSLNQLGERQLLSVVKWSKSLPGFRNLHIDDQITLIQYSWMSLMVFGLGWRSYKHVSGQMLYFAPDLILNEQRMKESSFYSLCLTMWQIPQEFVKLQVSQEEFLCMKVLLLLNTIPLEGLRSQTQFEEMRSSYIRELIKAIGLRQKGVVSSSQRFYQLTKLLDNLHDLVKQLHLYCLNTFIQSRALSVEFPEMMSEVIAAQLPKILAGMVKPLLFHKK
Outline: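 Ratio-based beta-lactamase reporter signal after 16 hr compound treatment of PR-UAS-bla HEK293T cells at 37C. Substrate loading lasted 2 hr at room temperature.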

PGR (gene 5241) [3] = biological target: PGR (gene 5241) (UniProt P06401); test: TOX21_PR_BLA_Followup_Antagonist_ratio: Tox21 HEK293 Progesterone Receptor (PR) Antagonism Beta-lactamase Follow-Up Assay, Ratio (AID 2283934);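 further: PR-UAS-bla HEK293T cells stimulated with 1 nM R5020 agonist for 16 hr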
Outline: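 Measured in PR-UAS-bla HEK293T cells co-treated with compound and 1 nM promegestone for 16 hr; beta-lactamase ratio read after 2 h FRET substrate loading, with parallel CellTiter-Glo cytotoxicity.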

[4] = TOX21_PR_BLA_Followup_Agonist_viability: Viability Assessment in the Tox21 HEK293 Progesterone Receptor (PR) Agonism Beta-lactamase Follow-Up Assay (AID 2283935);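 further: signal loss means lower viability so actives are cytotoxic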
Outline: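 Viability is read as CellTiter-Glo luminescence, where loss of signal indicates cytotoxicity. The cells are PR-UAS-bla HEK293T given compounds for 16 hr at 37C and 5% CO2, in the same wells used for the bla readout.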

[5] = TOX21_PR_BLA_Followup_Antagonist_viability: Viability Assessment in the Tox21 HEK293 Progesterone Receptor (PR) Antagonism Beta-lactamase Follow-Up Assay (AID 2283936);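 further: cells exposed to compound with R5020 agonist for 16 h; hits lower the luminescence signal meaning cytotoxicity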
Outline: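 PR-UAS-bla HEK293T cells in medium with 2% charcoal-stripped FBS were treated with compounds plus R5020 for 16 hr at 37C. After the beta-lactamase read, CellTiter-Glo was added to the same wells and luminescence read after 30 min at room temperature.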

PGR (gene 5241) [6] = biological target: PGR (gene 5241) (UniProt P06401); test: TOX21_PR_LUC_Followup_Agonist: Tox21 HEK293 Progesterone Receptor (PR) Agonism Luciferase Follow-Up Assay (AID 2283937; active means hit-call score of the fitted dose curve at least 0.9, where 1 is the maximum; inactive means score below 0.9)
Outline: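 In HEK293 cells stably expressing PR-A with a luciferase reporter, compounds were incubated 16 h at 37C, and induced luminescence was quantified with ONE-Glo, multiplexed with cell viability.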

PGR (gene 5241) [7] = biological target: PGR (gene 5241) (UniProt P06401); test: TOX21_PR_LUC_Followup_Antagonist: Tox21 HEK293 Progesterone Receptor (PR) Antagonism Luciferase Follow-Up Assay (AID 2283938);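 further: curve fitted upward as signal gain over DMSO baseline despite antagonist label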
Outline: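 A follow-up to the PR bla screen using HEK293-PR-A-luc cells, multiplexed with cell viability to flag cytotoxicity. Reporter luminescence after 16 h compound exposure was analysed relative to DMSO.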

[8] = biological target: Cellular tumor antigen p53 (Homo sapiens) (UniProt P04637); test: TOX21_p53_BLA_p4_ratio: Tox21 HCT-116 p53 Agonism Beta-lactamase Assay, Ratio, Phase 4 (AID 2283601)
Chain of Cellular tumor antigen p53 (Homo sapiens) (P04637 whole entry, looked up): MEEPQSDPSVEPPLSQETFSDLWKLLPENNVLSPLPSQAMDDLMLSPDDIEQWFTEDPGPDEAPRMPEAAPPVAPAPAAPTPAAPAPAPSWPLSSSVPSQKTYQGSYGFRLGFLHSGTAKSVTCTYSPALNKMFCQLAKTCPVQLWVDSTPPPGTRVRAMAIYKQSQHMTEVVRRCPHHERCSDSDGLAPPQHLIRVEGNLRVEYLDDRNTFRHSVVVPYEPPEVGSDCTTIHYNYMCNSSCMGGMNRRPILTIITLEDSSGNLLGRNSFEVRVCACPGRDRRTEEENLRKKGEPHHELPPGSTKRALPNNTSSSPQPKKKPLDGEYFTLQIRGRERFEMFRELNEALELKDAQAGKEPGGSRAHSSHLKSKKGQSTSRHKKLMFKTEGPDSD
Outline: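 HCT116 cells carrying an inducible beta-lactamase reporter were plated at 4000 cells/well, rested 5 h, then exposed to compounds in DMSO (217-fold dilution) for 16 h at 37C. CCF4-AM substrate was loaded 2 h at room temperature; 460/530 nm emission ratio scored gain-of-signal versus DMSO.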

[9] = CCTE_Simmons_CellTiterGLO_HEK293T: Viability Assessment in CCTE's Assays for Thyroperoxidase (TPO) Inhibition, Simmons Lab (AID 2283665);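 on AC50: cells exposed to compound for 24 h before readout; actives reduce ATP signal below DMSO vehicle meaning cytotoxicity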
Outline: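 ATP depletion measured in HEK293T cells after 24 h dosing (8 concentrations, 5 nM–87.5 uM final; DMSO 0.5%) using CellTiter-Glo luminescence; curves fit for loss of signal against DMSO baseline.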

[10] = biological target: Luciferin 4-monooxygenase (Photinus pyralis) (UniProt P08659); test: CCTE_Simmons_QuantiLum_inhib_2: CCTE's Firefly Luciferase Inhibition Assay, Simmons Lab (AID 2283767);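 on AC50: potency for inhibitors that lower luciferase luminescence relative to DMSO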
Chain of Luciferin 4-monooxygenase (Photinus pyralis) (P08659 whole entry, looked up): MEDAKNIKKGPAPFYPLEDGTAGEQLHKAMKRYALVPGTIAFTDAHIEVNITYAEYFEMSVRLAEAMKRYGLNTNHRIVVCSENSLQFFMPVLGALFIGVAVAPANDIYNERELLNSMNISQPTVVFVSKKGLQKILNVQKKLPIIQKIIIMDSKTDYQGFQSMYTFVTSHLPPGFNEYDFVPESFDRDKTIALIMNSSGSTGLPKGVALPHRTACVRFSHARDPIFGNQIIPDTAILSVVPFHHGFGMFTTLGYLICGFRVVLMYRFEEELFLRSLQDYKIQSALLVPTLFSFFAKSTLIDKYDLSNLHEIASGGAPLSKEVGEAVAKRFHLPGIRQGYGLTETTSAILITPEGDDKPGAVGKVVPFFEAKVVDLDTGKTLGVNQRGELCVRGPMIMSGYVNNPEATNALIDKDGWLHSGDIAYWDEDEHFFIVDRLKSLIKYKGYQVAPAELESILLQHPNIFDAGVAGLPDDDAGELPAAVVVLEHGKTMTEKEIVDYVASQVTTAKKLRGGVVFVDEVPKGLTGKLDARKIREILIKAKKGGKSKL
Outline: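 Eight-point titrations of each chemical, 5 nM–87.5 uM final in 0.5% DMSO, were run in three biological replicates against recombinant luciferase for 30 min at 37C. Bioluminescence signal loss, read on reagent injection, gave the inhibition endpoint.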

[11] = TOX21_p53_BLA_p5_viability: Viability Assessment in the Tox21 HCT-116 p53 Agonism Beta-lactamase Assay, Phase 5 (AID 2283600)
Outline: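 Viability is taken from cellular ATP content, measured by luciferase luminescence in the same wells after the beta-lactamase ratio read. Cells are seeded at 4000 per well and exposed to DMSO-dissolved compounds, diluted 217-fold, for 16 h.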

[12] = biological target: Thyroid hormone receptor alpha (Rattus norvegicus) + Thyroid hormone receptor beta (Rattus norvegicus) (UniProt P18113+P63059); test: TOX21_TR_LUC_GH3_Agonist_Followup: Tox21 GH3 Thyroid Hormone Receptor Agonism Luciferase Follow-Up Assay (AID 2283939)
Chain of Thyroid hormone receptor alpha (Rattus norvegicus) + Thyroid hormone receptor beta (Rattus norvegicus) (P63059 whole entry, looked up): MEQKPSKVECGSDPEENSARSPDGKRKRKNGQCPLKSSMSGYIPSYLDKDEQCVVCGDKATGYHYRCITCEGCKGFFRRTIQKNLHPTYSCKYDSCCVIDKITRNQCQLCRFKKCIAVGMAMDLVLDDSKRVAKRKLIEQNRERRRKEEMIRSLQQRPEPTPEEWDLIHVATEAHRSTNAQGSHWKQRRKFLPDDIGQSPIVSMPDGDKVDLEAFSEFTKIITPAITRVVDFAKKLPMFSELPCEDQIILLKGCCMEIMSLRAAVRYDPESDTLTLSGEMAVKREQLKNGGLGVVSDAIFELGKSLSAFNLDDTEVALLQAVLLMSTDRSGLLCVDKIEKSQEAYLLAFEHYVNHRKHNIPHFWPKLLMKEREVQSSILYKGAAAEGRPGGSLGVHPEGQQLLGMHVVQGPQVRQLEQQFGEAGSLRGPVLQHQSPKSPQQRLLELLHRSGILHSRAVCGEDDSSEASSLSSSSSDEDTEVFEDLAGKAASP
Chain of Thyroid hormone receptor alpha (Rattus norvegicus) + Thyroid hormone receptor beta (Rattus norvegicus) (P18113 whole entry, looked up): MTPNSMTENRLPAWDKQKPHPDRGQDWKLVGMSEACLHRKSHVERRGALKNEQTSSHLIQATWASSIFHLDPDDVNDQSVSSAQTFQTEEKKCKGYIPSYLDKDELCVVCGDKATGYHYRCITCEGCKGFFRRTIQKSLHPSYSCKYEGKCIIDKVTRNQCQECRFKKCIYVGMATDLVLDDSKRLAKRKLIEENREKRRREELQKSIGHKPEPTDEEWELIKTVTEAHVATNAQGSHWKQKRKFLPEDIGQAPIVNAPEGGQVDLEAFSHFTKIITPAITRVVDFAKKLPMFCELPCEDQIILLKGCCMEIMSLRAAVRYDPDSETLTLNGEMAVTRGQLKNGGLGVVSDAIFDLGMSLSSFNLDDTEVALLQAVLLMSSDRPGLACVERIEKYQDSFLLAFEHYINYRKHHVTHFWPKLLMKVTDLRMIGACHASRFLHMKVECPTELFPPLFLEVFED
Outline: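 Agonist-mode confirmatory run: 15 concentrations (5 nM to 92 uM final) on GH3 rat pituitary cells, 24 h at 37C/5% CO2, T3 as positive control. Luminescence read with ONE-Glo after 30 min.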

THRA (gene 7067) = THRA (gene 7067) (UniProt P10827); test: TOX21_TRA_COA_Agonist_Followup_ratio: Tox21 Thyroid Hormone Receptor alpha Agonism through Coactivator Recruitment Follow-Up Assay, Ratio (AID 2283948; active means hit-call score of the fitted dose curve at least 0.9, where 1 is the maximum; inactive means score below 0.9)
Chain of THRA (gene 7067) (P10827 whole entry, looked up, the tested form may be a part): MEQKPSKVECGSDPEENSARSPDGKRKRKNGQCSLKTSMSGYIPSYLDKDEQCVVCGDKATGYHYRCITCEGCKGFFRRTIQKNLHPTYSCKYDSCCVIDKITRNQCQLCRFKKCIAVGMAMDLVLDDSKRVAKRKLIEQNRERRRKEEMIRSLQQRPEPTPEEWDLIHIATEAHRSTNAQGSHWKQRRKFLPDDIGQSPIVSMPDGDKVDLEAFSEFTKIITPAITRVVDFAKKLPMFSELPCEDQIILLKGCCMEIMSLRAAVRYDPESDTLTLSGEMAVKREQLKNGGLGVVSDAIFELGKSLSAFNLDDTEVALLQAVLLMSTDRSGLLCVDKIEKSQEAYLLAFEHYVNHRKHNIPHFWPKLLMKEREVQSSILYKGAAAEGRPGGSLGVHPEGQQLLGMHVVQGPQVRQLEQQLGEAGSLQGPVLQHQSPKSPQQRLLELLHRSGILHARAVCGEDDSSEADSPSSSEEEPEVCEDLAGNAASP
Outline: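 First, compound was incubated with 2.5 nM GST-TRα LBD in 0.10% BSA. Next, 200 nM fluorescein-SRC-2 and 2 nM Tb-anti-GST antibody were added. Finally, the 520:495 nm ratio was normalized to DMSO and T3 controls.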

THRB (gene 7068) [13] = biological target: THRB (gene 7068) (UniProt P10828); test: TOX21_TRB_BLA_Agonist_Followup_ratio: Tox21 Thyroid Hormone Receptor beta Agonism Beta-lactamase (BLA) Follow-Up Assay, Ratio (AID 2283954)
Chain of THRB (gene 7068) (P10828 whole entry, looked up, the tested form may be a part): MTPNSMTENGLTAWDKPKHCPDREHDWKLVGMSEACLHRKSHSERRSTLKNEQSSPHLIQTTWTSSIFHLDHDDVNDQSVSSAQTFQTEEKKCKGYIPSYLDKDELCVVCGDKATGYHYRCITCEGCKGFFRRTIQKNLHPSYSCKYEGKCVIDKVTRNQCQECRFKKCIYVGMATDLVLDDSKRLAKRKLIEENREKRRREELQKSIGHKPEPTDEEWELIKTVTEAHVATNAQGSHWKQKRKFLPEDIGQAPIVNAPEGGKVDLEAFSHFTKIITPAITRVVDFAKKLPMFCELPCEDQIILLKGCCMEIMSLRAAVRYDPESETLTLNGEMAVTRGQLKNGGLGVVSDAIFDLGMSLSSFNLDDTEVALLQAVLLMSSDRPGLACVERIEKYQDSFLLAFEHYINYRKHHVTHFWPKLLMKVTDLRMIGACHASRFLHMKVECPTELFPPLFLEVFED
Outline: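 Agonist mode: compounds (11-point, triplicate) incubated 18 h with HEK293T cells carrying GAL4-DBD/human TRβ-LBD and UAS-β-lactamase. Blue/green (460/530 nm) FRET ratio read after 2 h CCF4-AM loading; CellTiter-Glo viability run in the same plates.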

THRB (gene 7068) [14] = biological target: THRB (gene 7068) (UniProt P10828); test: TOX21_TRB_COA_Agonist_Followup_ratio: Tox21 Thyroid Hormone Receptor beta Agonism through Coactivator Recruitment Follow-Up Assay, Ratio (AID 2283963; active means hit-call score of the fitted dose curve at least 0.9, where 1 is the maximum; inactive means score below 0.9)
Outline: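 Cell-free TR-FRET coactivator recruitment: GST-tagged TRβ LBD (5.0 nM) with 0.10% BSA incubated with compound, then fluorescein-SRC-2 peptide (200 nM) and Tb-anti-GST antibody (2 nM) added. 520:495 nm ratio normalized to DMSO (0%) and T3 (100%).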

[15] = biological target: Retinoic acid receptor RXR-alpha (Homo sapiens) (UniProt P19793); test: TOX21_TR_RXR_BLA_Agonist_Followup_ratio: Tox21 Thyroid Hormone Receptor beta Retinoid X Receptor alpha (RXRa) Agonism Beta-lactamase (BLA) Follow-Up Assay, Ratio (AID 2283968)
Outline: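 Agonism is scored as an increase in the 460:530 nm beta-lactamase substrate ratio over DMSO in RXRa-UAS-bla HEK293T cells exposed for 16 h to 11 compound concentrations.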

[16] = TOX21_TR_RXR_BLA_Agonist_Followup_viability: Viability Assessment in the Tox21 Thyroid Hormone Receptor beta Retinoid X Receptor alpha (RXRa) Agonism Beta-lactamase (BLA) Follow-Up Assay (AID 2283970)
Outline: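 Luminescent ATP read (CellTiter-Glo) after 16h exposure of RXRa-UAS-bla HEK293T cells at 37C/5% CO2. Activity normalized to DMSO; signal loss scored as reduced viability.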

[17] = biological target: Nucleoli Translocation, AR (gene 367) (UniProt P10275); test: UPITT_HCI_U2OS_AR_TIF2_Nucleoli_Antagonist: University of Pittsburgh U2OS Androgen Receptor-Transcriptional Intermediary Factor 2 (AR-TIF2) Antagonism High Content Imaging Assay for Nucleoli Translocation (AID 2283997)
Chain of Nucleoli Translocation, AR (gene 367) (P10275 whole entry, looked up): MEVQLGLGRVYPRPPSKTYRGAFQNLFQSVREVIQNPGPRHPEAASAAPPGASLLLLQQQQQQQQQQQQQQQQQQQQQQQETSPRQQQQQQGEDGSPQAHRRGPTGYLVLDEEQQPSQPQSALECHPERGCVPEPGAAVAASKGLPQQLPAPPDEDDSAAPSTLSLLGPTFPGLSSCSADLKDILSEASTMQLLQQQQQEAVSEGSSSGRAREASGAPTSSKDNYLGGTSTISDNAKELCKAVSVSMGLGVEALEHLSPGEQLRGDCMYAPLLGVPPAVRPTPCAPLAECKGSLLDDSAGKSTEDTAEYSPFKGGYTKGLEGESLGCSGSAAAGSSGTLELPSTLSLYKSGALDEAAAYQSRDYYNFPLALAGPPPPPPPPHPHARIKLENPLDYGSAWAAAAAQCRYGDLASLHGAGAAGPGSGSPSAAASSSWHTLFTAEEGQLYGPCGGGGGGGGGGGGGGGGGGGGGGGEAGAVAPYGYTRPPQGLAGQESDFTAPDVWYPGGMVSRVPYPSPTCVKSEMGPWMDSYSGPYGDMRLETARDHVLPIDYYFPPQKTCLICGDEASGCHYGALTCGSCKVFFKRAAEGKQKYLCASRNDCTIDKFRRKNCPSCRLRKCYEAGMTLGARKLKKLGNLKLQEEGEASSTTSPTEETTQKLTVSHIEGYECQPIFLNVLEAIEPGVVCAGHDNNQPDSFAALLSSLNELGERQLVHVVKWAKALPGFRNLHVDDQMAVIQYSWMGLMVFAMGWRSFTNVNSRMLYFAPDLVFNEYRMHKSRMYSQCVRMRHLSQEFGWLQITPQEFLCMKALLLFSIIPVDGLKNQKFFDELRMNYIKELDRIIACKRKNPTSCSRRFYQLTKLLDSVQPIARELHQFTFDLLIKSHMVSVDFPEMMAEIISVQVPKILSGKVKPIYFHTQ
Outline: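 An antagonist-mode imaging screen: engineered U2OS (AR-RFP, TIF2-GFP) exposed to 20 uM compound, 0.2% DMSO. Activity reflects nucleolar red fluorescence change relative to DHT baseline.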

[18] = biological target: Nucleoli Translocation, AR (gene 367) (UniProt P10275); test: UPITT_HCI_U2OS_AR_TIF2_Nucleoli_Agonist: University of Pittsburgh U2OS Androgen Receptor-Transcriptional Intermediary Factor 2 (AR-TIF2) Agonism High Content Imaging Assay for Nucleoli Translocation (AID 2283998)
Outline: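 Red-tagged human androgen receptor co-expressed with GFP-tagged TIF2 serves as the binding reporter. Primary testing used 20 uM final (0.2% DMSO); follow-up dose response covered 0.195 to 50 uM final (0.5% DMSO).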

[19] = biological target: Ratio of Nucleoli Translocation and Cytoplasm, AR (gene 367) (UniProt P10275); test: UPITT_HCI_U2OS_AR_TIF2_Nucleoli_Cytoplasm_Ratio_Agonist: University of Pittsburgh U2OS Androgen Receptor-Transcriptional Intermediary Factor 2 (AR-TIF2) Agonism High Content Imaging Assay for Ratio of Nucleoli Translocation and Cytoplasm (AID 2284000);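 further: hits raise the red nucleolar to cytoplasm ratio above vehicle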
Chain of Ratio of Nucleoli Translocation and Cytoplasm, AR (gene 367) (P10275 whole entry, looked up): as above
Outline: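 Primary screen at 20 uM final (0.2% DMSO), then triplicate confirmation and dose-response from 0.195 to 50 uM final (0.5% DMSO). Cells: U2OS with AR-RFP and TIF2-GFP. Endpoint is the nucleoli/cytoplasm red-fluorescence ratio, gain-of-signal vs DMSO.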

[20] = biological target: Ratio of Nucleoli Translocation and Cytoplasm, AR (gene 367) (UniProt P10275); test: UPITT_HCI_U2OS_AR_TIF2_Nucleoli_Cytoplasm_Ratio_Antagonist: University of Pittsburgh U2OS Androgen Receptor-Transcriptional Intermediary Factor 2 (AR-TIF2) Antagonism High Content Imaging Assay for Ratio of Nucleoli Translocation and Cytoplasm (AID 2283999);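 further: antagonists lower the DHT-driven ratio of nucleolar to cytoplasmic red signal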
Outline: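 This antagonist-mode endpoint tracks AR-RFP localisation, the nucleolus-to-cytoplasm intensity ratio, in TIF2-GFP-coexpressing U2OS cells. DMSO stays at or below 0.5%; testing spans 20 uM single-dose and 0.195–50 uM series, with DHT setting the activity baseline.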

With `CC1=CC(=O)CCC1` the outcome [1] was “inactive”.
With `Clc1ccc2c(c1)Nc1ccccc1S2` the outcome (PGR (gene 5241) [2]) was “inactive”, the AC50 (PGR (gene 5241) [3]) was 19.4 µM (active) and the outcome [4] was “inactive”. The outcome [5] was “inactive”, the outcome (PGR (gene 5241) [6]) was “inactive” and the AC50 (PGR (gene 5241) [7]) was 28.9 µM (active).
For `CN(C)CC/C=C1\c2ccccc2COc2ccccc21`, the outcome [8] was “inactive”.
In the case of `CNC(=O)N(c1ccccc1)c1ccccc1`, the outcome [8] is reported as “inactive”.
In the case of `OCc1ncccc1O`, the outcome [9] is reported as “inactive” and the outcome [10] is reported as “inactive”.
With `O=C(O)c1c(Cl)ccc(Cl)c1Cl` the outcome [1] was “inactive”.
In the case of `O=C(O)CNC(=O)c1ccc(CO)o1`, the outcome [8] is reported as “inactive”.
For `CCCCOC(=O)c1ccccc1O`, the AC50 [9] was 53.6 µM (active) and the outcome [10] was “inactive”.
With `O=[N+]([O-])c1ccc2[nH]c(=S)[nH]c2c1` the outcome [10] was “inactive”.
In the case of `CN(C)C(=S)N(C)C`, the AC50 [10] is reported as 79.5 µM (active).
For `CSc1nc2ccccc2s1`, the AC50 [9] was 53.6 µM (active) and the AC50 [10] was 35.1 µM (active).
In the case of `CC(C)NCC(O)COc1ccc(CCOCC2CC2)cc1` (stereo not drawn), the outcome [8] is reported as “inactive”.
In the case of `O=c1cccc(O)[nH]1`, the outcome [9] is reported as “inactive” and the outcome [10] is reported as “inactive”.
For `CC(=O)OC(C)OC(C)=O`, the outcome [11] was “inactive” and the outcome [8] was “inactive”.
With `O=Cc1c2ccccc2c(Cl)c2ccccc12` the outcome [8] was “inactive”.
In the case of `C=CC1CNC(=S)O1` (stereo not drawn), the outcome [10] is reported as “inactive”.
In the case of `Cc1ccc(C=C2C(=O)C3(C)CCC2C3(C)C)cc1` (stereo not drawn), the AC50 [9] is reported as 15.3 µM (active).
With `O=C1CC(c2ccc(O)cc2)Oc2cc(O)cc(O)c21` (stereo not drawn) the outcome [9] was “inactive” and the outcome [10] was “inactive”.
In the case of `O=C(NO)c1ccccc1O`, the outcome [10] is reported as “inactive”.
For `COc1cnc(NS(=O)(=O)c2ccc(N)cc2)nc1`, the outcome [8] was “inactive”.
For `Nc1ncn([C@H]2C[C@H](O)[C@@H](CO)O2)c(=O)n1`, the outcome [12] was “inactive”, the outcome (THRA (gene 7067)) was “inactive” and the outcome (THRB (gene 7068) [13]) was “inactive”. The outcome (THRB (gene 7068) [14]) was “inactive”, the outcome [15] was “inactive” and the outcome [16] was “inactive”.
With `C=C(NC(=O)C(=C)NC(=O)c1csc(C2=NC3c4csc(n4)C4NC(=O)c5csc(n5)C(C(C)(O)C(C)O)NC(=O)C5CSC(=N5)/C(=C/C)NC(=O)C(C(C)O)NC(=O)c5csc(n5)C3(CC2)NC(=O)C(C)NC(=O)C(=C)NC(=O)C(C)NC(=O)C(C(C)CC)NC2C=Cc3c(C(C)O)cc(nc3C2O)C(=O)OC4C)n1)C(N)=O` (stereo not drawn) the AC50 [12] was 2.47 µM (active), the outcome (THRA (gene 7067)) was “inactive” and the outcome (THRB (gene 7068) [14]) was “inactive”. For the same molecule, the outcome [15] was “inactive” and the outcome [16] was “inactive”.
With `CCCCC(C)=O` the outcome [17] was “inactive”, the outcome [18] was “inactive” and the outcome [19] was “inactive”.
In the case of `O=C1NC(=O)c2ccc3c4ccc5c6c(ccc(c7ccc1c2c73)c64)C(=O)NC5=O`, the outcome [17] is reported as “inactive”, the outcome [20] is reported as “inactive” and the outcome [19] is reported as “inactive”.
